# Test results: PubChem BioAssay (NCATS)
# Inconclusive results are not listed. Unmarked numbers belong to inactive results. Active and inactive are the calls of the source. Calls come from the whole dose curve; as a rule, active = well fitted inhibition curve with a large enough effect; inconclusive = small, poorly fitted or top-dose-only effect; inactive = flat fitted curve, though single readings scatter. Where a SMILES comes first, the peptide text is derived from it. [ ]: non-standard residue; d: D form. ξ: configuration not given here. ξPhe(βξ-Me) = CC(c1ccccc1)C(N)C(=O)O; GABA = NCCCC(=O)O
# Tested on: KB-3-1
# Assay: Cytotoxic Profiling of Annotated Libraries Using Quantitative High-Throughput Screening (AID 1296008); note: nearly all actives have a fitted effect of over 60% in size
# Conditions: Five cell lines viability, CellTiter-Glo ATP luminescence, 48-72 h; max response: hits give low values
# How it was run: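 Cytotoxicity was measured as CellTiter-Glo ATP luminescence, read after 10 min at room temperature. Compound treatment of the cells lasted 48 or 72 hr at 37 degrees Celsius in a qHTS format.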
# % is set by controls: 0 for no effect and ±100 for the full control effect.
SMILES,outcome,max response
O=C(OCc1cccc(O)c1O[C@@H]1O[C@H](CO)[C@@H](O)[C@H](O)[C@H]1O)C1(O)C(=O)C2C=CC1C1C=CC(=O)C(O)(C(=O)OCc3cccc(O)c3O[C@@H]3O[C@H](CO)[C@@H](O)[C@H](O)[C@H]3O)C21 (some centres undefined),inactive,–
C/C=C(\C)C(=O)O[C@H]1[C@H](O)[C@]2(COC(C)=O)[C@H](O)C[C@]3(C)C(=CCC4[C@@]5(C)CC[C@H](O[C@@H]6O[C@H](C(=O)O)[C@@H](O[C@@H]7O[C@H](CO)[C@@H](O)[C@H](O)[C@H]7O)[C@H](O)[C@H]6O[C@@H]6O[C@H](CO)[C@@H](O)[C@H](O)[C@H]6O)[C@](C)(CO)C5CC[C@]43C)[C@@H]2CC1(C)C (some centres undefined),inactive,–
CC(=O)O[C@@H]1C[C@@]23C[C@@]24CC[C@H](OC2OC[C@@H](O)[C@H](O)[C@H]2O)C(C)(C)[C@@H]4CC[C@H]3[C@]2(C)CC3OC4(C[C@@H](C)C3[C@@]12C)OCC1(C)OC14 (some centres undefined),–,-4.87%
COc1ccc2c(c1O)OC[C@H]1c3ccc(O)cc3O[C@@H]21,inactive,–
CC1=CC(=O)C2C(C)(C)CCCC2(C)C12CCC1(COC(=O)C1)O2 (centres undefined),–,5.32%
C[C@]1(O)CC[C@@H]2C(C(=O)O)=CO[C@@H](O[C@@H]3O[C@H](COC(=O)c4ccc(O)cc4)[C@@H](O)[C@H](O)[C@H]3O)[C@@H]21,–,9.39%
O=C(c1ccccn1)c1cnn2c(-c3ccncc3)ccnc12,–,-2.39%
C=CC1(C)C=C2C(O)CC3C(C)(C(=O)O)CCCC3(C)C2CC1 (centres undefined),–,7.58%
COC(=O)C1=CO[C@@H](O[C@@H]2O[C@H](COC(=O)/C=C/c3cc(OC)c(O)c(OC)c3)[C@@H](O)[C@H](O)[C@H]2O)[C@@H]2C(CO)=CC[C@H]12,–,1.62%
CC12CCC3C(C)(C)C(O)CCC3(C)C1Cc1c(oc(C(=O)O)cc1=O)O2 (centres undefined),inactive,–
C=C(C)C(C)C1OC23CC4(CO2)C(CCC2C5(C)CCC(OC6OCC(O)C(OC7OC(CO)C(O)C(OC8OCC(O)C(O)C8O)C7O)C6OC6OC(CO)C(O)C6O)C(C)(C)C5CCC24C)C3C(C)(O)C1OC(C)=O (centres undefined),–,6.52%
CC(=O)Oc1cc2c(s1)CCN([C@H](C(=O)C1CC1)c1ccccc1F)C2,inactive,–
Cc1ncc([N+](=O)[O-])n1CC(O)CN1CCOCC1 (centres undefined),inactive,–
O=C(c1ccc(NS(=O)(=O)c2cccc3cccnc23)cc1)N1CCN(CC2CC2)CC1,–,-0.69%
C/C(=C\CCC(C)(O)c1ccc(C)cc1)C(=O)O (centres undefined),inactive,–
COc1cc(C2Oc3c(OC)cc(/C=C/C(=O)OC[C@H]4O[C@@H](OC(C)(C)C(=O)O)[C@H](O)[C@@H](O)[C@@H]4O)cc3C2CO)ccc1O (some centres undefined),–,0.492%
CC(C)CC1NC(=O)C(C(C)c2ccccc2)NC(=O)C(C(C)C)NC(=O)C(C)NC(=O)CCCNC(=O)C(Cc2c[nH]c3ccccc23)NC(=O)C(C)NC1=O (stereo not drawn) (cyclo([GABA]AV[ξPhe(βξ-Me)]LAW); configuration not given here),inactive,–
C=CC1C(O[C@@H]2O[C@H](CO)[C@@H](O)[C@H](O)[C@H]2O)OC=C(C(=O)OC)C1CC(=O)O (some centres undefined),–,9.2%
CC1CCC2(NC1)OC1C(=O)C3C4CCC5CC(O[C@@H]6O[C@H](CO)[C@@H](O)[C@H](O)[C@H]6O[C@@H]6O[C@@H](C)[C@H](O)[C@@H](O)[C@H]6O)CCC5(C)C4CCC3(C)C1C2C (some centres undefined),–,-4.49%
C=C(C(=O)O)C1CCC(C)C2CCC(=O)OC2(C)C1 (centres undefined),–,6.53%

SMILES,outcome,max response
CC1(C)C(=O)N2c3ccccc3[C@]3(CC(n4cnc5ccccc5c4=O)C(=O)O3)[C@H]2N1O (some centres undefined),inactive,–
CC(C)c1nc(N(C)S(C)(=O)=O)nc(-c2ccc(F)cc2)c1/C=C/[C@@H](O)C[C@@H](O)CC(=O)O,inactive,–
O=C(O)Cc1nn(Cc2nc3cc(C(F)(F)F)ccc3s2)c(=O)c2nccnc12,–,9.35%
O=C(O)CCc1cc2ccoc2cc1O[C@@H]1O[C@H](CO[C@@H]2OC[C@](O)(CO)[C@H]2O)[C@@H](O)[C@H](O)[C@H]1O,–,9.81%
COc1ccc(/C=C/C(=O)O[C@@H]2[C@@H](OC(C)=O)[C@@H](OC(C)=O)[C@H](O[C@H]3[C@@H]4C=CO[C@@H](O[C@@H]5O[C@H](CO)[C@@H](O)[C@H](O)[C@H]5O)[C@@H]4[C@@]4(CO)O[C@@H]34)O[C@H]2C)cc1O,–,9.42%
C=CC(C)(O)CC/C=C(\C)C(=O)OC1CC2(C(=O)O)CCC3(C)C(=CCC4C5(C)CCC(OC6OC(COC7OCC(O)C(O)C7O)C(O)C(OC7OCC(O)C(O)C7O)C6OC6OC(CO)C(O)C(O)C6OC6OCC(O)C(O)C6O)C(C)(C)C5CCC43C)C2CC1(C)C (centres undefined),inactive,–
C=C1CC2[C@]3(C)C(=C(O)C(=O)[C@@]2(C)[C@]2(C(=O)OC)C(=O)C(C)OC(=O)[C@@]12C)C(C)(C)C(=O)CC3O (some centres undefined),inactive,–
C=C1CCC(OC(C)=O)C2(C)CC3(O)OC(=O)C(C)=C3CC12 (centres undefined),–,4.81%
C[C@@H]1CC[C@H]2C(C)(C)[C@H](O)[C@H](O)C[C@]2(C)[C@@]12Cc1c(O)cc3c(c1O2)CNC3=O,inactive,–
C[C@H]1[C@H](C)CC[C@]2(C(=O)O[C@@H]3O[C@H](CO)[C@@H](O)[C@H](O)[C@H]3O)CC[C@]3(C(=O)O)C(=CCC4[C@@]5(C)CC[C@H](O[C@@H]6O[C@H](CO)[C@@H](O)[C@H](O)[C@H]6O)C(C)(C)C5CC[C@]43C)[C@H]12 (some centres undefined),–,2.34%
C1CCN2CC3C[C@@H](CN4CCCC[C@@H]34)[C@H]2C1,–,5.45%
O=C(COc1ccc(Cl)cc1)NC1CCC(NC(=O)COc2ccc(Cl)cc2)CC1 (centres undefined),–,-4.12%
COc1cc(C(O)C(CO)Oc2ccc(CCCO[C@@H]3O[C@@H](C)[C@H](O)[C@@H](O)[C@H]3O)cc2OC)ccc1O (some centres undefined),inactive,–
CC(C)=CC/C=C(/C)[C@H]1CC[C@]2(C)[C@@H]1[C@H](O)CC1[C@@]3(C)CC[C@H](O)C(C)(C)[C@@H]3[C@@H](O[C@@H]3O[C@H](CO)[C@@H](O)[C@H](O)[C@H]3O[C@@H]3O[C@@H](C)[C@H](O)[C@@H](O)[C@H]3O)C[C@]12C (some centres undefined),–,7.96%
CC1CC(O)C2(C)C(C(=O)O)=CCCC2C1(C)CCc1ccoc1 (centres undefined),inactive,–
C/C=C(\C)C(=O)O[C@@H]1CC2[C@@H](CC=C3C[C@@H](O[C@H]4C[C@H](OC)[C@H](O[C@H]5C[C@H](OC)[C@H](O[C@H]6C[C@H](OC)[C@H](O[C@H]7C[C@@H](OC)[C@H](O[C@@H]8O[C@H](CO)[C@@H](O)[C@H](O)[C@H]8O)[C@@H](C)O7)[C@@H](C)O6)[C@@H](C)O5)[C@@H](C)O4)CC[C@@]32C)[C@@]2(O)CC[C@H](C(C)=O)[C@@]12C (some centres undefined),–,-8.02%
C[C@@H]1O[C@@H](O[C@H]2[C@H](OC(=O)[C@]34CCC(C)(C)C[C@H]3C3=CCC5[C@@]6(C)C[C@H](O)[C@H](O[C@@H]7O[C@H](CO[C@@H]8OC[C@H](O)[C@H](O)[C@H]8O)[C@@H](O)[C@H](O)[C@H]7O)C(C)(C)C6CC[C@@]5(C)[C@]3(C)C[C@H]4O)OC[C@@H](O)[C@@H]2O)[C@H](O)[C@H](O[C@@H]2OC[C@](O)(CO)[C@H]2O)[C@H]1O[C@@H]1OC[C@H](O)[C@H](O[C@@H]2OC[C@@H](O)[C@H](O)[C@H]2O)[C@H]1O (some centres undefined),inactive,–
O=C(NCC(=O)N1CC[C@H](NC2CCC(O)(c3ccc(-c4ncccn4)cn3)CC2)C1)c1cccc(C(F)(F)F)c1 (some centres undefined),inactive,–
CCNC(=O)CCC/C=C\C[C@@H]1[C@@H](/C=C/C(O)CCc2ccccc2)[C@@H](O)C[C@@H]1O (some centres undefined),–,9.15%
